# Experimental data reported in PubChem BioAssay (EPA / NIEHS).
# Active and inactive are the calls of the source. The calls were made as follows: active = hit-call score of the fitted dose curve at least 0.9, where 1 is the maximum; inactive = score below 0.9.
# Read-out: HGF (gene 3082)
# Test: LTEA_HepaRG_HGF: Life Technologies and Expression Analysis (LTEA) Assay for Hepatocyte Growth Facto (HGF) using HepaRG (AID 2283505)
# Settings: mRNA level, 48 h; actives raise or lower the signal
# Procedure, shortened: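 HGF transcript was quantified by TaqMan qRT-PCR against three housekeeping genes after 48 h treatment of HepaRG cells. Exposure ran in duplicate over eight half-log steps topping at 100 uM in 0.5% DMSO vehicle.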
row,SMILES,outcome
1,O=C(Oc1ccccc1)c1cccc(C(=O)Oc2ccccc2)c1,inactive
2,CC(=O)CC(c1ccccc1)c1c(O)c2ccccc2oc1=O (stereo unspecified),inactive
3,C#CC(O)C(CC)CCCC (stereo unspecified),inactive
4,COc1ccc(OC(F)(F)F)cc1CN[C@H]1CCCN[C@H]1c1ccccc1,inactive
5,CCCCC(CC)COP(=O)(OCC(CC)CCCC)OCC(CC)CCCC (stereo unspecified),inactive
6,CCC(C)N(C)C(=O)c1cc2ccccc2c(-c2ccccc2Cl)n1 (stereo unspecified),inactive

# Read-out: Insulin Like Growth Factor 1 (IGF1), IGF1 (gene 3479)
# Test: LTEA_HepaRG_IGF1: Life Technologies and Expression Analysis (LTEA) Assay for Insulin Like Growth Factor 1 (IGF1) using HepaRG (AID 2283506)
# Settings: mRNA level, 48 h; actives raise or lower the signal
# Procedure, shortened: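 Differentiated human HepaRG cells were dosed for 48 h in serum-free induction medium with 0.5% DMSO, eight half-log concentrations up to 100 uM, in duplicate. IGF1 mRNA was quantified by qRT-PCR normalized to ACTB, GAPDH, POLR2A; bidirectional fitting versus DMSO.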
SMILES,outcome,AC50
O=C(O)c1[nH]n(-c2ccc(S(=O)(=O)O)cc2)c(=O)c1N=Nc1ccc(S(=O)(=O)O)cc1,inactive,
CCCCCCCCCCCCCCOS(=O)(=O)O,,24.6 µM (active)
CC(=O)O,inactive,
CC(C)COC(=O)CCCCC(=O)OCC(C)C,inactive,
CC(C)(C)c1ccccc1,inactive,
CC(C)NCC(O)c1ccc(O)c(O)c1 (stereo unspecified),inactive,
CCCCCCCCCC[N+](C)(C)[O-],inactive,
c1ccc2occc2c1,inactive,
CC(=O)OCC(COC(C)=O)OC(C)=O,inactive,
Oc1ccc(O)cc1,inactive,
O=C(O)CC(O)(CC(=O)O)C(=O)O,inactive,
COc1ccc(C(=O)Nc2nc3ccccc3c(NCc3ccccc3)c2C#N)cc1,,13.4 µM (active)
NC=O,inactive,
CC(COCC(C)OC(=O)c1ccccc1)OC(=O)c1ccccc1 (stereo unspecified),inactive,
Cc1cn([C@H]2C=C[C@@H](CO)O2)c(=O)[nH]c1=O,inactive,
CCN(CC)CCOc1ccc(C(=C(Cl)c2ccccc2)c2ccccc2)cc1,,13.3 µM (active)
NCCOCCOCCN,inactive,
C/C=C/c1ccc(OC)cc1,inactive,
COC(=O)[C@H]1[C@H]2C[C@@H]3c4[nH]c5cc(OC)ccc5c4CCN3C[C@H]2C[C@@H](OC(=O)c2cc(OC)c(OC)c(OC)c2)[C@@H]1OC,,54.4 µM (active)
N[C@@H](Cc1c[nH]c2ccccc12)C(=O)O,inactive,
CSc1ccc(Oc2ccc(S(N)(=O)=O)cc2CN(C)C)cc1C,inactive,
OCC(O)CO,inactive,
CCc1nc(N)nc(N)c1-c1ccc(Cl)cc1,,11.8 µM (active)
CC(=O)[C@@]1(O)CC[C@H]2[C@@H]3CCC4=CC(=O)CC[C@]4(C)[C@H]3CC[C@@]21C,inactive,
O=C(Oc1ccccc1)c1cccc(C(=O)Oc2ccccc2)c1,inactive,
CC(=O)CC(c1ccccc1)c1c(O)c2ccccc2oc1=O (stereo unspecified),inactive,
C#CC(O)C(CC)CCCC (stereo unspecified),inactive,
COc1ccc(OC(F)(F)F)cc1CN[C@H]1CCCN[C@H]1c1ccccc1,inactive,
CCCCC(CC)COP(=O)(OCC(CC)CCCC)OCC(CC)CCCC (stereo unspecified),inactive,
CCC(C)N(C)C(=O)c1cc2ccccc2c(-c2ccccc2Cl)n1 (stereo unspecified),,21.6 µM (active)
